From PubChem BioAssay come the findings set out here.

Experiment [1] can be described thus: binders of probe aFSTL3 on microarray, primary screen, stem cell growth factor project, biochemical, small-molecule microarray, fluorescence 635/667 (AID 1064).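 Further: measures binding of the biotinylated anti-FSTL3 antibody to printed compounds.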 Conditions: higher = more signal.
The nature of experiment [2]: binders from COS7 lysate, DM2A8 probe, primary screen, torsin A project, cell lysate, small-molecule microarray, fluorescence 635/667 (AID 1065). As to conditions: higher = more signal, COS7 lysate expressing mutant human TOR1A.
A short description of experiment [3]: binders of probe aFGF2 on microarray, primary screen, stem cell growth factor project, biochemical, small-molecule microarray, fluorescence 635/667 (AID 1067).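 Further: measures binding of biotinylated aFGF2 protein to printed compounds on slides; z-score merges feature fluorescence and signal-to-noise across triplicate slides.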 As to conditions: higher = more signal.
Experiment [4] in a line: binders of probe aFGF10 on microarray, primary screen, stem cell growth factor project, biochemical, small-molecule microarray, fluorescence 635/667 (AID 1071).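 Further: score merges 667 nm spot intensity and signal to noise from triplicate slides.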 As to conditions: higher = more signal.
Experiment [5] concerns the target Neurogenic locus notch homolog protein 2 (Homo sapiens) (UniProt Q04721). The experiment can be described thus: Notch2 binders on small-molecule microarrays, primary screen, biochemical, small-molecule microarray, 635 nm fluorescence, stem cell growth factors (AID 1073). As to conditions: Notch2 binding, higher = more signal.
Experiment [6] has as its target Pro-neuregulin-1, membrane-bound isoform (Homo sapiens) (UniProt Q02297). Description: NRG1 binders on small-molecule microarrays, primary screen, psychiatric disease protein project, biochemical, small-molecule microarray, fluorescence 635/667 (AID 1075).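 Further: score combines 667 nm spot fluorescence with signal to noise.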 Conditions: NRG1 binding, 635 nm fluorescence, higher = more signal.
The test system of experiment [7] is Neuregulin-1 EGF-like domain. Description: binders of neuregulin-1 EGF-like domain, primary screen, biochemical, small-molecule microarray, 635 nm fluorescence (AID 1081).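 Further: binding of the protein to compounds printed on small-molecule microarray slides.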 As to conditions: small-molecule microarray binding, higher = more signal.
Experiment [8] in a line: FRG1 promoter luciferase signal modulators, primary screen, FRG1 inhibition for FSHD, cell-based, C2C12 myotubes, firefly/Renilla luciferase, luminescence (AID 1084). Conditions: higher = more signal, called active from +8 up or from −8 down.
A short description of experiment [9]: binders of probe aFST on microarray, primary screen, stem cell growth factor project, biochemical, small-molecule microarray, fluorescence 635/667 (AID 1086).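 Further: score merges 667 nm fluorescence with signal-to-noise of each printed compound spot.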 Conditions: higher = more signal.
The nature of experiment [10]: binders of probe aHhip on microarray, primary screen, stem cell growth factor project, biochemical, small-molecule microarray, fluorescence 635/667 (AID 1087).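 Further: score merges spot fluorescence at 667nm with spot signal to noise ratio.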 As to conditions: higher = more signal.

The source made the active and inactive calls.

Chain of Neurogenic locus notch homolog protein 2 (Homo sapiens) (Q04721 whole entry, looked up, canonical isoform): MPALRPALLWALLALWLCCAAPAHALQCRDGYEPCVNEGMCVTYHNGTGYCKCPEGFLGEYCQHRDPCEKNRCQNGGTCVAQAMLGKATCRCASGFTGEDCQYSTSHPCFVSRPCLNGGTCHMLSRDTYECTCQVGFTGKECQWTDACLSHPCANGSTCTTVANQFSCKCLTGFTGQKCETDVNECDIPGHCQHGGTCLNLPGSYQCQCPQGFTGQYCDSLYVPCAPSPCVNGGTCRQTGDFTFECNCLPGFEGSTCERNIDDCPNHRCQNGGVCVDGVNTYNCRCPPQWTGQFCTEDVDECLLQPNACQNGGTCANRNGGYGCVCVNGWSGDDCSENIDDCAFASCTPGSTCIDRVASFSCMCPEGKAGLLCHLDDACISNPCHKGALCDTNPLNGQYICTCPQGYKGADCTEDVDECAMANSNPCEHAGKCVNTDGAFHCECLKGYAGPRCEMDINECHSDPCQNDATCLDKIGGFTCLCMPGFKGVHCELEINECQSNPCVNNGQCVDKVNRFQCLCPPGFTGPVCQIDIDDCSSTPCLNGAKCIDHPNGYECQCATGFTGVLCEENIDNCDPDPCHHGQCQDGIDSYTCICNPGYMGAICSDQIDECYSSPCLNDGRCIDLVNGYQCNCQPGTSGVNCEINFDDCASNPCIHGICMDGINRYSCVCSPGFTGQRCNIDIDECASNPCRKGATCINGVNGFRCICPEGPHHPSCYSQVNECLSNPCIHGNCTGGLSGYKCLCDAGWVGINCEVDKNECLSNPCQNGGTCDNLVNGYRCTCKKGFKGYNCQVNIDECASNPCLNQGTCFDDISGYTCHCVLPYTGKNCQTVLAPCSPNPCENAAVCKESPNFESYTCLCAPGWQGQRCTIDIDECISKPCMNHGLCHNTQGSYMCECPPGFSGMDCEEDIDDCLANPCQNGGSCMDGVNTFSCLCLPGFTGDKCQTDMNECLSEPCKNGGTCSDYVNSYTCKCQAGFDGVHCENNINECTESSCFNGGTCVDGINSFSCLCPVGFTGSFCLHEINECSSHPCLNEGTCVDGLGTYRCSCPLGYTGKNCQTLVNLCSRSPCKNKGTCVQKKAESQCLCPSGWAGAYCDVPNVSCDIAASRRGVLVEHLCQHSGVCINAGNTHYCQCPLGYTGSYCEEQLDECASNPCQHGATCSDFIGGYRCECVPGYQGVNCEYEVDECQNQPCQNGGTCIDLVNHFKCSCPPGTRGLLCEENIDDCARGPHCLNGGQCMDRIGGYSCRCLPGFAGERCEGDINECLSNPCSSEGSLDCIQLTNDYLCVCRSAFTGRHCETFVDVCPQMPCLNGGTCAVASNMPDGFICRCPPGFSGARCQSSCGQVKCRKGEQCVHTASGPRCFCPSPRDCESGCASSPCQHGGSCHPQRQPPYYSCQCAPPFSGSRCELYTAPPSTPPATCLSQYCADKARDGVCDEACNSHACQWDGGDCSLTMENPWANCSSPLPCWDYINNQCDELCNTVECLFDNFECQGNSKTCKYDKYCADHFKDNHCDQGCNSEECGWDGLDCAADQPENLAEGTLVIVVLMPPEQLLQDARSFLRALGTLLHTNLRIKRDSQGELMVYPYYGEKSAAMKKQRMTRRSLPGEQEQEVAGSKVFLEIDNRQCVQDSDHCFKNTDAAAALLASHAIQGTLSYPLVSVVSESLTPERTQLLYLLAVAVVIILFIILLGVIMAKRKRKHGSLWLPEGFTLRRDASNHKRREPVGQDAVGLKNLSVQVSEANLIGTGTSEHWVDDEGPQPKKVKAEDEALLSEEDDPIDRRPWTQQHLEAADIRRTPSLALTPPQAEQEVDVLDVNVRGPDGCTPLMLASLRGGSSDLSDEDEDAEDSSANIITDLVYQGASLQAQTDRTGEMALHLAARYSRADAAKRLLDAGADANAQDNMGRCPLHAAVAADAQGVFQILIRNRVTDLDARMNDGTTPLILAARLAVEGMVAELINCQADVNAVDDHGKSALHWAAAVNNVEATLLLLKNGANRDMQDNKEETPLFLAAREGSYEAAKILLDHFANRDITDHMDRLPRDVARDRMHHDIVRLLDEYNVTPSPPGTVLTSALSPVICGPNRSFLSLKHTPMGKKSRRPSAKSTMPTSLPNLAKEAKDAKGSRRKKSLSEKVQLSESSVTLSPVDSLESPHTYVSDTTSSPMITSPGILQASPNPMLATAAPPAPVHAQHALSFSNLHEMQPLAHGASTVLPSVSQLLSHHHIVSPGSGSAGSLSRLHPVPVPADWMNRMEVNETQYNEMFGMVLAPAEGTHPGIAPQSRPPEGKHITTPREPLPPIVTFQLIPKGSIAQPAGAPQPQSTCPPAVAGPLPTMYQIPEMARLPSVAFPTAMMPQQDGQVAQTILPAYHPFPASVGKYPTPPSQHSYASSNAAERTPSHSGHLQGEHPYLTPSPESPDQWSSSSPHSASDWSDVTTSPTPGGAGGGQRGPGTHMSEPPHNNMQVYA
Chain of Pro-neuregulin-1, membrane-bound isoform (Homo sapiens) (Q02297 whole entry, looked up, the tested form may be a part, canonical isoform): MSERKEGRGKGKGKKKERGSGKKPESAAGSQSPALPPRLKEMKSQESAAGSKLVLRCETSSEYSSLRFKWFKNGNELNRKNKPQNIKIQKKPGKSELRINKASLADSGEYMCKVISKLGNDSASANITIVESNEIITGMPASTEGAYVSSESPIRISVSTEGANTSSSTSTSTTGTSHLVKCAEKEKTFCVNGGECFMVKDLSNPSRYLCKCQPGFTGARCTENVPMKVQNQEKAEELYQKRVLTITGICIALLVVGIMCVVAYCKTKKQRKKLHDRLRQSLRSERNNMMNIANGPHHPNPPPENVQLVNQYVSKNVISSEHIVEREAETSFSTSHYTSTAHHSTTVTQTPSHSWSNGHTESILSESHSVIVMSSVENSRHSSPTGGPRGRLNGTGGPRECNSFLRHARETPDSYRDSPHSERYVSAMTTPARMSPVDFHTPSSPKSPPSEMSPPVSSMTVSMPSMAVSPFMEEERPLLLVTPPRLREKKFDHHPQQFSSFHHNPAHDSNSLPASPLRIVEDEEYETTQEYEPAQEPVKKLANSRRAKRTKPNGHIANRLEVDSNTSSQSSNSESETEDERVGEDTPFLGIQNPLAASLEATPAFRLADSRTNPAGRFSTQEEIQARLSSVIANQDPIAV

On to `C=CCC(OC(C)=O)[C@@H]1[C@@H](N(Cc2ccc(-c3ccccc3)cc2)C(=O)Cc2ccc(F)cc2)c2cc(OCCCO)ccc2N1C(=O)c1ccc2ccccc2n1` (stereo not given in full), for which the composite z-score in experiment [1] was -0.12; in experiment [2] it was -0.0608; in experiment [3] it was 0.0198; in experiment [4] it was -0.372; in experiment [5], 0.0329; in [6] it was 0.164. The composite z-score was -0.421 in [7], 0.167 in experiment [9] and 0.0623 in [10]. Also, in experiment [8], the z-score was -0.649 (inactive).
`C=C(C(=O)CC[C@H](OC(C)=O)c1ccc(OCCO)cc1)C(C)C`: the composite z-score is -0.398 in experiment [1]; 0.194 in experiment [2]; -0.134 in experiment [3]; 0.991 in [4]; 1.49 in experiment [5]; 0.0987 in [6]. Further, the values for the composite z-score in experiment [7], in experiment [9] and in experiment [10] were -0.108, 0.0745 and 0.174, respectively. Besides, the z-score in experiment [8] is -2.5 (inactive).
For the compound `C=CC(=C)C1=CCO[C@@H]1[C@H]1CCCN1S(=O)(=O)c1ccccc1[N+](=O)[O-]`, the composite z-score was -0.552 in [1]; 0.162 in [2]; -0.0716 in experiment [3]; 0.138 in experiment [4]; 1.07 in experiment [5]; 0.832 in experiment [6]. Besides, the composite z-score in experiment [7] is 1.01; in experiment [9], 0.358; in [10], -0.271. The z-score in experiment [8] is -0.788 (inactive).
Take `COc1ccc(C(O)C2C=CC3C(=O)N(c4ccccc4)C(=O)C3N2Nc2ccc([N+](=O)[O-])cc2)cc1OCc1ccccc1` (stereo not given): the composite z-score in experiment [1] was 2; in experiment [2] it was -0.14; in experiment [3] it was 0.649; in experiment [4] it was 1.06; in experiment [5], 1.29; in experiment [6], 2.06. Moreover, the composite z-score is 1.26 in experiment [7], 2.36 in experiment [9] and 1.2 in [10]. The z-score in [8] is 0.565 (inactive).
On to `N#Cc1ccc(NN2C(C(O)c3ccc([N+](=O)[O-])cc3)C=CC3C(=O)N(c4ccccc4)C(=O)C32)cc1` (stereo not given), for which the composite z-score is 0.298 in experiment [1]; -0.0479 in experiment [2]; 0.11 in [3]; 0.921 in experiment [4]; 1.59 in experiment [5]; 1.66 in experiment [6]. For the same compound, the composite z-score was 1.35 in experiment [7], 0.899 in experiment [9] and -0.287 in [10]. Moreover, the z-score in experiment [8] is 0.536 (inactive).
Turning to `C=CC[C@]1(C(=O)N2CCOCC2)N=C(c2ccc(OCCCO)cc2)O[C@H]1c1ccccc1`, the composite z-score was found to be 0.744 in experiment [1]; 0.905 in [2]; 0.0445 in experiment [3]; 0.147 in experiment [4]; 0.618 in experiment [5]; 2.1 in [6]. Besides, the figures for the composite z-score in experiment [7], in [9] and in experiment [10] were 1.25, 0.374 and -0.251, respectively. Besides, in experiment [8], the z-score was 0.54 (inactive).
For the compound `O=C1N(CCS(=O)(=O)c2ccccc2)Cc2ccccc2[C@H]2OC(c3ccc(OCCCO)cc3)=N[C@@]12CCS(=O)(=O)c1ccccc1`, the composite z-score in [1] is 1.11; in experiment [2] it was 0.994; in experiment [3], 0.145; in [4], 0.784; in experiment [5], 1.37; in [6] it was 1.62. The composite z-score in experiment [7] was 1.36; in [9], 0.593; in experiment [10], -0.189. Further, the z-score in experiment [8] is -2.53 (inactive).
Regarding `[N-]=[N+]=Nc1ccccc1[C@@H]1OC(c2ccc(OCCCO)cc2)=N[C@]1(CCS(=O)(=O)c1ccccc1)C(=O)N1CCOCC1`, the composite z-score in [1] stood at 0.712; in [2], 0.274; in experiment [3] it was 0.269; in experiment [4] it was 1.09; in experiment [5], 1.62; in experiment [6], 1.95. Moreover, the composite z-score in [7] is 1.24; in experiment [9] it was 1.89; in experiment [10], -0.123. Further, the z-score in experiment [8] is -0.246 (inactive).
Regarding `CCOC(=O)[C@H]1C/C=C/C[C@H](C(=O)OCC)C(=O)O[C@H]2[C@@H](OC)O[C@H](CO)[C@@H](OC(=O)Nc3ccc4c(c3)OCO4)[C@@H]2OC1=O`, the composite z-score in [1] was -0.267; in experiment [2] it was 0.451; in experiment [3] it was 0.0302; in experiment [4], 0.718; in experiment [5], 0.235; in [6] it was 1.5. The composite z-score in experiment [7] is 1.25; in experiment [9], 0.0008; in experiment [10], -0.212. Further, the z-score in experiment [8] was 0.891 (inactive).
For `C=C(COC)/C(=C/C[C@H](OC(=O)c1ccncc1)c1cccc(OCCO)c1)c1cc(C(=O)OC)ccc1OC`, the composite z-score in experiment [1] was -0.282; in experiment [2], 0.635; in experiment [3], -0.116; in experiment [4], 0.783; in [5] it was 0.0724; in [6], 0.555. The composite z-score in [7] is 1.27; in experiment [9], -0.0832; in experiment [10] it was 0.0505. In experiment [8], the z-score is -0.889 (inactive).
For `Cc1ccc(S[C@]2(C(=O)NC3CC3)CC(=O)N(C3CCCCC3)[C@@H]2c2ccc(CO)cc2I)cc1`, the composite z-score in experiment [1] was -0.208; in experiment [2] it was 0.298; in experiment [3], -0.0328; in experiment [4] it was 0.48; in [5], 1.03; in [6] it was 1.29. Moreover, the values for the composite z-score in [7], in experiment [9] and in experiment [10] were 1.31, 0.431 and 0.118, respectively. In experiment [8], the z-score is -4.48 (inactive).
For `CCCCCN1CC=CC23O[C@@H]4/C=C\CCCOC(=O)C4[C@H]2C(=O)N(CCCCCCO)[C@@H]3C1=O` (stereo not given in full), the composite z-score in experiment [1] is -0.19; in experiment [2], 0.109; in experiment [3], -0.103; in experiment [4], -0.525; in experiment [5] it was -0.774; in [6], 0.729. Moreover, the composite z-score was 1.28 in [7], -0.645 in experiment [9] and -0.37 in experiment [10]. In addition, the z-score in experiment [8] is -1.19 (inactive).
Regarding `O=C1OCC=C[C@H]2OC34C=CCN(c5ccc(Cl)cc5)C(=O)[C@H]3N(CCCCCCO)C(=O)[C@@H]4[C@@H]12` (stereo not given in full), the composite z-score is 1.06 in experiment [1]; -0.793 in [2]; -0.163 in experiment [3]; -0.688 in experiment [4]; -0.737 in experiment [5]; 2.26 in [6]. In addition, the composite z-score in experiment [7] was 1.53; in experiment [9] it was -0.455; in experiment [10] it was -0.271. In experiment [8], the z-score was 1.16 (inactive).
In the case of `O=C1N(CCS(=O)(=O)c2ccccc2)c2ccccc2C[C@@]12COC(c1ccc(OCCCO)cc1)=N2`, the composite z-score in experiment [1] is -0.178; in experiment [2], 0.858; in [3], 0.0887; in experiment [4], 0.322; in experiment [5], 1.33; in experiment [6] it was 1.11. Also, the composite z-score came to 1.33 in experiment [7], 0.971 in [9] and 0.075 in experiment [10]. For the same compound, the z-score in experiment [8] is 1.18 (inactive).
In the case of `COc1ccc(CCNC(=O)[C@@]2(Sc3ccc(C)cc3)CC(=O)N(Cc3ccccc3Cl)[C@@H]2c2ccc(CO)cc2I)cc1`, the composite z-score in experiment [1] was 0.91; in [2], -0.548; in experiment [3] it was -0.105; in experiment [4], 0.0404; in [5], -1.02; in experiment [6], 1.2. In addition, the results for the composite z-score in experiment [7], in experiment [9] and in experiment [10] were 0.883, -0.299 and 0.0695, respectively. The z-score in experiment [8] was -2.03 (inactive).
